In PubChem BioAssay (NCI):
About 83,000 compounds went through this panel and 20% of them were active in at least one assay; those are over-represented in the sample as a whole.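 How to read the values: 0–100, growth inhibition (40 = 60% inhibited); 0, no net growth; -100 to 0, cell death (-40 = 40% of starting cells died; -100 = all dead).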 Values without a mark were called inactive. Activity calls are given as the source filed them. Rule for the calls: active = growth percent below 10; inactive = the rest.

Tested on: HL-60(TB) leukemia
Experiment: NCI-60 one-dose screen, 48 h (100 = growth as untreated, 0 = no growth, -100 = all killed)
Conditions: 10 µM unless noted

Q: For CN(C)CCCn1c2c(c3ccc(N4CCNCC4)cc3c1=O)C(=O)c1ccccc1-2, which growth is on record?
A: Its growth is 8.73% (active).

Q: How did the growth turn out when COc1ccc(-c2c[nH]c(C(=O)O)c2-c2cc(OC)c3c(c2OC)OCO3)cc1 was run?
A: The growth was 105%.

Q: How did the growth turn out when CC(=O)O[C@]1(C)CC[C@H]2[C@H](CNCCc3ccc(Cl)cc3)C(=O)O[C@@H]2C2=C(C)C(=O)C[C@H]21 was run?
A: Its growth is 89.2%.

Q: With O=C(NCc1ccccc1)c1cccc([N+](=O)[O-])c1 as the compound, how does the growth read?
A: The growth was 101%.

Q: C1=C(Cc2ccccc2)n2cnc3ncnc(c32)S1 was tested. Which growth did it give?
A: The growth was 75.1%.

Q: How did the growth turn out when COc1cc(NC(=O)CCSc2nc3ccc(C)cc3c(=O)n2Cc2ccccc2)cc(OC)c1OC was run?
A: Its growth is 116%.

Q: With COc1cccc(-c2cc(-c3cccc(Cl)c3)c(C#N)c(=O)[nH]2)c1 as the compound, how does the growth read?
A: Its growth is 36.2%.

Q: c1ccc(CSc2nnc3c4c5c(sc4nc(-c4cccnc4)n23)CCCCCC5)cc1 was tested. Which growth did it give?
A: Its growth is 4% (active).

Q: Which growth does the source give for COc1cc2c(c(Br)c1N)-c1cc(Br)c(N)cc1C2=O here?
A: The growth was 88.9%.

Q: Which growth does the source give for COc1ccc(C(=O)/C=C/c2ccc(/C=C/c3cc(OC)c(OC)c(OC)c3)cc2)cc1 here?
A: Its growth is 21.5%.

Q: OCCOSCCO was tested. Which growth did it give?
A: Its growth is 99.1%.

Q: With CNC(=O)c1cc(Oc2ccc3nc(NC(=O)NC(C)C)sc3c2)ccn1 as the compound, how does the growth read?
A: Its growth is 47.8%.

Q: How did the growth turn out when Cc1ccc(C(=O)Nc2cccc(F)c2)cc1NC(=O)C1(c2ncnc3[nH]ccc23)CC1 was run?
A: The growth was 64.7%.

Q: How did the growth turn out when Nc1nc(Cl)c2[nH]cnc2n1 was run?
A: The growth was 89.5%.

Q: For COc1ccc(-c2cc(-c3ccc(Cl)cc3)c(C#N)c(=O)n2CCCCC(=O)NO)cc1, which growth is on record?
A: Its growth is 92.7%.
